Test results: PubChem BioAssay (NCI)
About 83,000 compounds went through this panel and 20% of them were active in at least one assay; those are over-represented in the sample as a whole.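 Single-concentration screen, 48 h exposure, 96-well plates. Endpoint: percent growth. Below 10 = active.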 Unmarked numbers belong to inactive results. Calls of active or inactive are those of the source.

Each compound was assayed on SR leukemia (assay: NCI-60 one-dose screen, 48 h (100 = growth as untreated, 0 = no growth, -100 = all killed)). Conditions: 10 µM unless noted.

Row | SMILES | growth
1 | CCOC(=O)c1cnc2c(OC)ccc(OC)c2c1Cl | 115%
2 | NS(=O)(=O)c1ccc(Nc2nc(O)c(/C=C3\C=Nc4ccccc43)s2)cc1 | 99.2%
3 | CNC(=O)NN | 104%
4 | Cc1cc(O[C@@H]2O[C@@H](C)[C@H](O)[C@@H](O)[C@H]2O)c2c3c(c(O[C@@H]4O[C@@H](C)[C@H](O)[C@@H](O)[C@H]4O)cc2c1)C(=O)c1c(O)cccc1C3=O | 82.6%
5 | Cc1cccc(Cc2cnc(NC(=O)CCc3ccc(C)o3)s2)c1 | 5.14% (active)
6 | C=CC(=O)NC(=O)Nc1ccccc1Cl | 39.8%
7 | COc1cccc(-c2nc3sccn3c2-c2ccnc(NCCNC(=O)c3ccccc3)n2)c1 | 79.8%
8 | COc1ccc(-c2nn(-c3ccc(NC(=O)Nc4ccc(Cl)c(C(F)(F)F)c4)cc3)cc2-c2ccncc2)cc1Cl | -7.31% (active)
9 | CC(C)CNCC(O)COc1ccc(C(C)(C)c2ccc(OCC(O)CNCC(C)C)cc2)cc1 (stereo not given) | -38.7% (active)
10 | Cc1ccc2[nH]c3nc4cccnc4c(C)c3c2c1 | 2.59% (active)
11 | O=C(Nc1ccc(-n2ccc3c(NC(=O)c4ccccc4)nccc32)cc1)c1ccc(Cl)c(C(F)(F)F)c1 | -28.7% (active)
12 | COc1ccc(-c2nn(-c3ccc(NC(=O)Nc4ccc(Cl)c(Cl)c4)cc3)cc2-c2ccncc2)cc1Cl | 5.18% (active)
13 | Nc1nccc2c1ccn2-c1cccc(NC(=O)c2ccc(N3CCOCC3)c(C(F)(F)F)c2)c1 | -13.4% (active)
14 | COc1ccc(/C=C/C(=O)/C=C(/C=C/c2ccc(OC)c(OC)c2OC)OB(F)F)c(OC)c1OC | 0.627% (active)
15 | Cc1cc[n+](CCCC[n+]2ccc(C)cc2)cc1 | 97.3%
16 | COC1=C(OC)C(=O)C=CC1=O | 38.1%
17 | Cc1ccccc1C[P+](c1ccccc1)(c1ccccc1)c1ccccc1 | 22.2%
18 | CC/C(=C(\CC)c1ccc(OCCN(CC)CC)cc1)c1ccc(OCCN(CC)CC)cc1 | -8.6% (active)
19 | COc1cccc(-c2nc3sccn3c2-c2ccnc(NCCNC(=O)Nc3cccc(C(F)(F)F)c3)n2)c1 | 38.5%
20 | COc1ccc(-c2cnc(-c3ccc(F)cc3)[nH]2)cc1 | -29.7% (active)
21 | O=C(Nc1ccc(-n2cc(-c3ccncc3)c(-c3ccc(O)c(Cl)c3)n2)cc1)c1ccc(Cl)c(C(F)(F)F)c1 | 8.48% (active)
22 | O=C(Nc1ccc(-n2ccc3c(NC(=O)c4ccccc4)ncnc32)cc1)c1ccc(Cl)c(C(F)(F)F)c1 | -19.6% (active)
23 | C=CC(=O)Nc1cccc(Nc2nc(Nc3ccc(OCCOC(F)F)cc3)ncc2F)c1 | 10.5%
24 | O=[N+]([O-])c1cccc(C(c2ccccc2)c2ccccc2)c1 | 78.3%
25 | O=C(NCCNc1nccc(-c2c(-c3cccc(O)c3)nc3sccn23)n1)Nc1cccc(C(F)(F)F)c1 | 59.2%
26 | O=C(Nc1cccc(-n2ccc3c(NC(=O)c4ccccc4)nccc32)c1)c1cc(N2CCOCC2)cc(C(F)(F)F)c1 | -14.2% (active)
27 | O=C(Nc1ccc(-n2cc(-c3ccncc3)c(-c3ccc(O)c(Cl)c3)n2)cc1)c1cc(C(F)(F)F)cc(C(F)(F)F)c1 | 58.8%

The compounds below were run on RPMI-8226 leukemia in the same assay as above. Conditions: 10 µM unless noted.

Row | SMILES | growth
28 | O=C(Cn1c2ccccc2c2ccncc21)N/N=C/c1c[nH]c2ccccc12 | -27.7% (active)
29 | Cc1ccc(-c2nc3c(N=Nc4ccc(S(N)(=O)=O)cc4)c(N)nn3c(N)c2C#N)cc1 | -16.4% (active)
30 | O=C(Nc1ccccc1Cl)c1c[nH]c(=O)c(-c2ccc(N3CCCOC4(CC4)C3)cc2)c1 | 21.2%
31 | OC(COc1ccccc1Cl)CN1CCN(c2ccc(Cl)cc2)CC1 (stereo not given) | 86.6%
32 | Nc1nccc2c1ccn2-c1ccc(NC(=O)Nc2cccc(C(F)(F)F)c2)cc1 | 67.4%
33 | O=C(Nc1ccc(-n2ccc3c(NC(=O)c4ccccc4)nccc32)cc1)Nc1cccc(C(F)(F)F)c1 | 19.4%
34 | O=C1C(Cl)=C(Nc2ccccc2)C(=O)C(Cl)=C1Nc1ccccc1 | 107%
35 | CC(=O)Nc1ccc([I+]c2ccc([N+](=O)[O-])cc2)cc1 | 92.7%
36 | CCN1CCN(Cc2ccc(NC(=O)Nc3cccc(-n4ccc5c(NC(=O)c6ccccc6)nccc54)c3)cc2C(F)(F)F)CC1 | 99.1%
37 | O=C(Nc1cccc(-n2ccc3c(NC(=O)c4ccccc4)nccc32)c1)c1cccc(C(F)(F)F)c1 | -36.1% (active)
38 | CC(=O)N[C@@H](CNC(=O)c1cc(NC(=O)c2cc(NC(=O)c3cc(NC(=O)c4nccn4C)cn3C)cn2C)cn1C)CC(=O)Nc1cn(C)c(C(=O)Nc2cc(C(=O)Nc3cc(C(=O)Nc4cc(C(=O)NCCCN(C)CCCNC(=O)c5cccc(C(=O)O)c5)n(C)c4)n(C)c3)n(C)c2)n1 | 105%
39 | CCOC(=O)c1cnc2c(OC)ccc(OC)c2c1Cl | 100%
40 | NS(=O)(=O)c1ccc(Nc2nc(O)c(/C=C3\C=Nc4ccccc43)s2)cc1 | 95%
41 | CNC(=O)NN | 91.9%
42 | Cc1cc(O[C@@H]2O[C@@H](C)[C@H](O)[C@@H](O)[C@H]2O)c2c3c(c(O[C@@H]4O[C@@H](C)[C@H](O)[C@@H](O)[C@H]4O)cc2c1)C(=O)c1c(O)cccc1C3=O | 57.2%
43 | Cc1cccc(Cc2cnc(NC(=O)CCc3ccc(C)o3)s2)c1 | 5.07% (active)
44 | C=CC(=O)NC(=O)Nc1ccccc1Cl | 21.4%
45 | COc1cccc(-c2nc3sccn3c2-c2ccnc(NCCNC(=O)c3ccccc3)n2)c1 | 41.6%
46 | COc1ccc(-c2nn(-c3ccc(NC(=O)Nc4ccc(Cl)c(C(F)(F)F)c4)cc3)cc2-c2ccncc2)cc1Cl | -33.1% (active)

Row | SMILES | growth
47 | CC(C)CNCC(O)COc1ccc(C(C)(C)c2ccc(OCC(O)CNCC(C)C)cc2)cc1 (stereo not given) | -9.88% (active)
48 | Cc1ccc2[nH]c3nc4cccnc4c(C)c3c2c1 | 69.6%
49 | O=C(Nc1ccc(-n2ccc3c(NC(=O)c4ccccc4)nccc32)cc1)c1ccc(Cl)c(C(F)(F)F)c1 | -17.3% (active)
50 | COc1ccc(-c2nn(-c3ccc(NC(=O)Nc4ccc(Cl)c(Cl)c4)cc3)cc2-c2ccncc2)cc1Cl | -30% (active)
51 | Nc1nccc2c1ccn2-c1cccc(NC(=O)c2ccc(N3CCOCC3)c(C(F)(F)F)c2)c1 | -40.9% (active)
52 | COc1ccc(/C=C/C(=O)/C=C(/C=C/c2ccc(OC)c(OC)c2OC)OB(F)F)c(OC)c1OC | 2.74% (active)
53 | Cc1cc[n+](CCCC[n+]2ccc(C)cc2)cc1 | 94.2%
54 | COC1=C(OC)C(=O)C=CC1=O | 91.4%
55 | Cc1ccccc1C[P+](c1ccccc1)(c1ccccc1)c1ccccc1 | 10%
56 | CC/C(=C(\CC)c1ccc(OCCN(CC)CC)cc1)c1ccc(OCCN(CC)CC)cc1 | 18.3%
57 | COc1cccc(-c2nc3sccn3c2-c2ccnc(NCCNC(=O)Nc3cccc(C(F)(F)F)c3)n2)c1 | 20.4%
58 | COc1ccc(-c2cnc(-c3ccc(F)cc3)[nH]2)cc1 | 44.5%
59 | O=C(Nc1ccc(-n2cc(-c3ccncc3)c(-c3ccc(O)c(Cl)c3)n2)cc1)c1ccc(Cl)c(C(F)(F)F)c1 | -26.9% (active)
60 | O=C(Nc1ccc(-n2ccc3c(NC(=O)c4ccccc4)ncnc32)cc1)c1ccc(Cl)c(C(F)(F)F)c1 | 6.7% (active)
61 | C=CC(=O)Nc1cccc(Nc2nc(Nc3ccc(OCCOC(F)F)cc3)ncc2F)c1 | 42.1%
62 | O=[N+]([O-])c1cccc(C(c2ccccc2)c2ccccc2)c1 | 82.9%
63 | O=C(NCCNc1nccc(-c2c(-c3cccc(O)c3)nc3sccn23)n1)Nc1cccc(C(F)(F)F)c1 | -4.81% (active)
64 | O=C(Nc1cccc(-n2ccc3c(NC(=O)c4ccccc4)nccc32)c1)c1cc(N2CCOCC2)cc(C(F)(F)F)c1 | -42.4% (active)
65 | O=C(Nc1ccc(-n2cc(-c3ccncc3)c(-c3ccc(O)c(Cl)c3)n2)cc1)c1cc(C(F)(F)F)cc(C(F)(F)F)c1 | 27.9%
